# Several values for one entry are separate records, joined by “and”; a condition that tells them apart may be missing. Equal values may be shown once. Records with an inconclusive call do not appear. Activity calls are given as the source filed them.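 Rule for the calls, unless noted: active = normalized viability below 100% at a tested concentration; inactive = the rest.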
# What was measured:
# [1] = viability loss in pontine glioma line – cell-based, SU-DIPG-XXV, MIPE5.0, CellTiter-Glo, qHTS, dose response (AID 1347065; cut-off not given, nearly all actives have AC50 up to about 26 µM;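 note: cells exposed to compound for 48 hours before ATP readout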); details: CellTiter-Glo ATP luminescence
# [2] = SU-DIPG-VI glioma cell viability, MIPE4.0 library, CellTiter-Glo luminescence, qHTS (AID 1347066; cut-off not given, nearly all actives have AC50 up to about 30 µM;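 note: cells exposed to compound for 48 hours before readout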); details: CellTiter-Glo ATP luminescence
# [3] = JHH-DIPG-1 glioma cell viability, MIPE5.0 library, CellTiter-Glo luminescence, qHTS (AID 1347067; cut-off not given, nearly all actives have AC50 up to about 26 µM;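 note: cells exposed to compound for 48 hours before readout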); details: JHH-DIPG-1 glioma viability, CellTiter-Glo ATP luminescence
# [4] = SU-DIPG-XXV glioma cell viability, MIPE5.0 library, qHTS (AID 1347068; cut-off not given, nearly all actives have IC50 up to about 30 µM;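 for IC50: cells exposed to compound for 48 hours before viability readout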)
# [5] = modifiers of HSF1 nuclear foci, imaging, Selleck Cancer Library (AID 1347162; in the data active = plate-normalised HSF1 focus index below about 0.46); details: human cells, at 10 µM; SSMD: measured here: HSF1 foci SSMD mean; cell count: measured here: cell number; plate-normalised HSF1 focus index: stronger effect = lower value
# [6] = survival rescue of mitochondrial mutant cells in low glucose, primary screen, MELAS cybrids, Rieske KO mouse fibroblasts, CellTiter-Glo (AID 1508586;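 active = mean z-score across replicates of 1.96 or higher in either the MELAS or the Rieske mutant cell line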;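 note: z relative to plate mean and SD of compound and empty wells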)
# [7] = ovarian cancer cell viability with rucaparib, profiling panel, oncology-focused library, rucaparib conditional (AID 1508598); details: patient-derived ovarian cancer cells, CellTiter-Glo viability, 144 h, stronger effect = lower value
# [8] = target: NAD(+) hydrolase SARM1 (Homo sapiens) (UniProt Q6SZW1); assay: SARM1 TIR NADase inhibitors, cell lysate, NAD-Glo luminescence (AID 1508614;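 active = compound whose remaining NAD level is above about 45 nM, limit read from the data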;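 note: higher remaining NAD means stronger inhibition of SARM1 NADase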); details: SAM-TIR HEK293T lysate NADase, at 1 µM, stronger effect = higher value
# [9] = viability rescue of complex I mutant cybrids, primary screen, cell-based, galactose medium, ATP luminescence (AID 1645843;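 active = z-score of at least 1.8 in each of two replicates, scored against plate mean and spread of sample wells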;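 note: positive z means more ATP and so rescue of galactose-driven cybrid death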); details: complex I mutant cybrid cells, 72 h, stronger effect = higher value
# [10] = phospholipid biosynthesis inhibitors in animal cells, primary screen, cell-based, LOPAC library, screen 4 (AID 1347384; call rule not given here); details: phospholipid biosynthesis inhibition screen, at 10 µM
# [11] = at 0.000305 µM, OCI-C5x cells, with rucaparib 10 µM, 100% = cells with rucaparib alone
# [12] = at 0.000305 µM, OCI-C5x cells, without rucaparib
# [13] = at 0.000305 µM, OCI-P5x cells, with rucaparib 20 µM, 100% = cells with rucaparib alone
# [14] = at 0.000305 µM, OCI-P5x cells, without rucaparib
# [15] = at 0.00122 µM, OCI-C5x cells, with rucaparib 10 µM, 100% = cells with rucaparib alone
# [16] = at 0.00122 µM, OCI-C5x cells, without rucaparib
# [17] = at 0.00122 µM, OCI-P5x cells, with rucaparib 20 µM, 100% = cells with rucaparib alone
# [18] = at 0.00122 µM, OCI-P5x cells, without rucaparib
# [19] = at 0.00488 µM, OCI-C5x cells, with rucaparib 10 µM, 100% = cells with rucaparib alone
# [20] = at 0.00488 µM, OCI-C5x cells, without rucaparib
# [21] = at 0.00488 µM, OCI-P5x cells, with rucaparib 20 µM, 100% = cells with rucaparib alone
# [22] = at 0.00488 µM, OCI-P5x cells, without rucaparib
# [23] = at 0.0195 µM, OCI-C5x cells, with rucaparib 10 µM, 100% = cells with rucaparib alone
# [24] = at 0.0195 µM, OCI-C5x cells, without rucaparib
# [25] = at 0.0195 µM, OCI-P5x cells, with rucaparib 20 µM, 100% = cells with rucaparib alone
# [26] = at 0.0195 µM, OCI-P5x cells, without rucaparib
# [27] = at 0.0781 µM, OCI-C5x cells, with rucaparib 10 µM, 100% = cells with rucaparib alone
# [28] = at 0.0781 µM, OCI-C5x cells, without rucaparib
# [29] = at 0.0781 µM, OCI-P5x cells, with rucaparib 20 µM, 100% = cells with rucaparib alone
# [30] = at 0.0781 µM, OCI-P5x cells, without rucaparib
# [31] = at 0.313 µM, OCI-C5x cells, with rucaparib 10 µM, 100% = cells with rucaparib alone
# [32] = at 0.313 µM, OCI-C5x cells, without rucaparib
# Sequence of NAD(+) hydrolase SARM1 (Homo sapiens) (Q6SZW1 whole entry, looked up): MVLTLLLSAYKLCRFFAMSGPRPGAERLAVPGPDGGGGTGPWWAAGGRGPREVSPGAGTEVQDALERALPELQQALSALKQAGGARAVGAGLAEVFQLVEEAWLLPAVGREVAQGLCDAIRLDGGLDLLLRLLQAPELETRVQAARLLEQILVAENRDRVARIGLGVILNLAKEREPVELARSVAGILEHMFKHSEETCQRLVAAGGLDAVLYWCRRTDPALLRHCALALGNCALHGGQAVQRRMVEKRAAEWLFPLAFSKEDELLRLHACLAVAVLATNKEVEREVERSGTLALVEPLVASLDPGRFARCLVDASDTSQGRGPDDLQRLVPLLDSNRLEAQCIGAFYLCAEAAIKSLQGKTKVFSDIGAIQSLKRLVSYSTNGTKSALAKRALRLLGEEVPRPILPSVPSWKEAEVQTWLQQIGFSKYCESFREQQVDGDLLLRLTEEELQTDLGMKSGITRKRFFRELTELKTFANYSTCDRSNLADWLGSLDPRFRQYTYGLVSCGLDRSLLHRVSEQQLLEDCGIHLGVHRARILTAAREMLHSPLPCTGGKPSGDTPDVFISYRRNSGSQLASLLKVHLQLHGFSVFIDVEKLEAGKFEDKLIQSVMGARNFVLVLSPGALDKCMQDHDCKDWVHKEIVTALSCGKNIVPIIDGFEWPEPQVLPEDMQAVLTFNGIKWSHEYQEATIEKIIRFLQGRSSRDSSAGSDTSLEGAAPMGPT
compound,measurement,setting,value
N#Cc1ccc(C(c2ccc(C#N)cc2)n2cncn2)cc1,outcome,[1],inactive
same,outcome,[2],inactive
same,outcome,[3],inactive
same,outcome,[4],inactive
same,SSMD,[5],2
same,cell count,[5],6610
same,plate-normalised HSF1 focus index,[5],1.1 (inactive)
same,z-score,"[6]; MELAS cybrid survival, CellTiter-Glo 48 h, stronger effect = higher value",-0.0811 (inactive) and 0.894 (inactive) and -0.0703 (inactive)
same,z-score,"[6]; Rieske KO mouse fibroblast survival, CellTiter-Glo 72 h",-0.000166 and 0.656 and -0.338
same,viability,[7]; [11],117% (inactive)
same,viability,[7]; [12],101% (inactive)
same,viability,[7]; [13],94% (active)
same,viability,[7]; [14],91% (active)
same,viability,[7]; [15],116% (inactive)
same,viability,[7]; [16],113% (inactive)
same,viability,[7]; [17],104% (inactive)
same,viability,[7]; [18],94.3% (active)
same,viability,[7]; [19],114% (inactive)
same,viability,[7]; [20],107% (inactive)
same,viability,[7]; [21],104% (inactive)
same,viability,[7]; [22],97.8% (active)
same,viability,[7]; [23],117% (inactive)
same,viability,[7]; [24],112% (inactive)
same,viability,[7]; [25],109% (inactive)
same,viability,[7]; [26],106% (inactive)
same,viability,[7]; [27],123% (inactive)
same,viability,[7]; [28],102% (inactive)
same,viability,[7]; [29],106% (inactive)
same,viability,[7]; [30],105% (inactive)
same,viability,[7]; [31],117% (inactive)
same,viability,[7]; [32],106% (inactive)
same,viability,"[7]; at 0.313 µM, OCI-P5x cells, with rucaparib 20 µM, 100% = cells with rucaparib alone",104% (inactive)
same,viability,"[7]; at 0.313 µM, OCI-P5x cells, without rucaparib",108% (inactive)
same,viability,"[7]; at 1.25 µM, OCI-C5x cells, with rucaparib 10 µM, 100% = cells with rucaparib alone",107% (inactive)
same,viability,"[7]; at 1.25 µM, OCI-C5x cells, without rucaparib",104% (inactive)
same,viability,"[7]; at 1.25 µM, OCI-P5x cells, with rucaparib 20 µM, 100% = cells with rucaparib alone",108% (inactive)
same,viability,"[7]; at 1.25 µM, OCI-P5x cells, without rucaparib",107% (inactive)
same,viability,"[7]; at 5 µM, OCI-C5x cells, with rucaparib 10 µM, 100% = cells with rucaparib alone",113% (inactive)
same,viability,"[7]; at 5 µM, OCI-C5x cells, without rucaparib",128% (inactive)
same,viability,"[7]; at 5 µM, OCI-P5x cells, with rucaparib 20 µM, 100% = cells with rucaparib alone",112% (inactive)
same,viability,"[7]; at 5 µM, OCI-P5x cells, without rucaparib",104% (inactive)
same,remaining NAD,[8],10 nM (inactive)
same,z-score,[9],0.515 (inactive) and 0.315 (inactive)
Cc1cc2c(C(C)C)c(O)c(O)c(C=O)c2c(O)c1-c1c(C)cc2c(C(C)C)c(O)c(O)c(C=O)c2c1O,AC50,[1],7.42 µM (active)
same,AC50,[2],8.33 µM (active)
same,AC50,[3],2.95 µM (active)
same,IC50,[4],23.5 µM (active)
same,SSMD,[5],-10.3
same,cell count,[5],5460
same,plate-normalised HSF1 focus index,[5],0.468 (active)
same,outcome,[10],inactive
same,viability,[7]; [11],113% (inactive)
same,viability,[7]; [12],130% (inactive)
same,viability,[7]; [13],95.4% (active)
same,viability,[7]; [14],103% (inactive)
same,viability,[7]; [15],115% (inactive)
same,viability,[7]; [16],120% (inactive)
same,viability,[7]; [17],95.6% (active)
same,viability,[7]; [18],104% (inactive)
same,viability,[7]; [19],119% (inactive)
same,viability,[7]; [20],131% (inactive)
same,viability,[7]; [21],96.5% (active)
same,viability,[7]; [22],108% (inactive)
same,viability,[7]; [23],113% (inactive)
same,viability,[7]; [24],134% (inactive)
same,viability,[7]; [25],101% (inactive)
same,viability,[7]; [26],112% (inactive)
same,viability,[7]; [27],110% (inactive)
same,viability,[7]; [28],123% (inactive)
same,viability,[7]; [29],108% (inactive)
same,viability,[7]; [30],116% (inactive)
same,viability,[7]; [31],128% (inactive)
same,viability,[7]; [32],144% (inactive)

# From PubChem BioAssay
